Source: PubChem (National Center for Advancing Translational Sciences (NCATS))
Six1-Eya2 blk: Six1/Eya2 interaction inhibition. Q15475+O00167. AID 651725. activity change, % (no concentration beside the values). AlphaScreen GST-Six1/His-Eya2 binding, biochemical; stronger effect = lower value. 0.56% of 360,000 active; in the data active = activity change below about -65%; inconclusive = mostly about -30% to -63%
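AlphaScreen with GST-Six1 and His-Eya2 (5X mix: 250 nM and 500 nM), glutathione donor and nickel acceptor beads; buffer 50 mM Tris pH 8.0, 300 mM NaCl, 1 mM TCEP; 1 h at 37 C in the dark.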
HP1b binding inh: inhibitors of HP1-beta chromodomain binding to methylated histone tails; P83916; AlphaScreen HP1-beta / biotin-H3K9me3 peptide binding; Potency, µM (highest dose often 114 µM), usual class: inhibitors; 0.56% of 390,000 active; AID 540317; note: nearly all actives have a fitted effect of over 70% in size
Target sequence (P83916 whole entry, looked up): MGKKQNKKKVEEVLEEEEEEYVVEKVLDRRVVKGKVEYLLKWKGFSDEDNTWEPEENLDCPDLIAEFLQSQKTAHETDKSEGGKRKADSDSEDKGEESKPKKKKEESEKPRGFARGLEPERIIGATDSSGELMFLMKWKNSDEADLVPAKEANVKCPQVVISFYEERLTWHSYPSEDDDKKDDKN
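Compound inhibition of the preformed complex between 50 nM HP1-beta and 50 nM biotinylated H3K9me3 peptide was read by AlphaScreen. Buffer was PBS pH 7.4 with 0.01% Tween-20. Incubations ran 30 min at room temperature, with 10 ug/mL donor/acceptor beads.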
G9a block: blocks human histone lysine methyltransferase G9a. Q96KQ7. G9a H3K9 monomethylation, AlphaScreen, 2 h. Potency, µM (series often up to 102 µM), hits mostly inhibitors. 8.8% of 350,000 active. AID 504332; note: nearly all actives have a fitted effect of over 75% in size
Target sequence (Q96KQ7 913-1193 limits assumed): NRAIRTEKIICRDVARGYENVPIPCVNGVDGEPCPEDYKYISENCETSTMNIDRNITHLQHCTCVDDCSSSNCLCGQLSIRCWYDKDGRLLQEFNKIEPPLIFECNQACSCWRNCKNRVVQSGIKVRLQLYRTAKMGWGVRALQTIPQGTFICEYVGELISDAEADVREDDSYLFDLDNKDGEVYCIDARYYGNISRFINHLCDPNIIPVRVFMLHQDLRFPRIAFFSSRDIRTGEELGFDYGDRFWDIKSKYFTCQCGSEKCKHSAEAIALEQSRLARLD
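Step 1: enzyme (final 20 nM) with compound, 15 min RT. Step 2: substrate peptide 500 nM and SAM 20 uM, 2 h RT. Step 3: anti-H3K9me1 antibody and AlphaScreen beads, 10 min, then plate read.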
CtBP-E1A blk: CtBP/E1A binding inhibition. AlphaScreen GST-E1A/His-CtBP binding, 1536-well; stronger effect = lower value. activity change, % (concentration not given with the values). 0.49% of 340,000 active; in the data active = activity change below about -65%; inconclusive = mostly about -30% to -63%
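Homogeneous bead-based format: GST-tagged E1A captured on glutathione donor beads, His-tagged CtBP on nickel acceptor beads; compounds precede bead addition by 2 h at 37 °C.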
BAZ2B block: blocks human BAZ2B; Q9UIF8; AlphaScreen BAZ2B-H3K14Ac peptide displacement; AID 504333; Potency, µM (titrated, usually from 114 µM), hits mostly inhibitors; 4.4% of 360,000 active; note: nearly all actives have a fitted effect of over 60% in size
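Compounds, titrated to a top concentration of 110 uM, were incubated 30 min at room temperature with preformed BAZ2B/acetyl-K14 H3 peptide complex (50 nM each). Proximity signal was measured by AlphaScreen after 20 min with beads.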
JMJD2A Tudor inh: JMJD2A Tudor domain (human) inhibition; 4.4% of 390,000 active; O75164; Potency, µM (series often up to 114 µM), most hits filed as inhibitors; AlphaScreen JMJD2A-Tudor / H3K4me3 peptide binding; note: nearly all actives have a fitted effect of over 50% in size
Hits are given with their value; n = inactive; u = inconclusive; x = no result given; [ ] = remark or other dose. Only some compounds are listed: those with a hit (about 10% of all), similar ones and a draw of the others. Unless noted, calls come from the whole dose curve; as a rule, active = well fitted inhibition curve with a large enough effect; inconclusive = small, poorly fitted or top-dose-only effect; inactive = no such curve, though single readings can be large or run the other way.

SMILES | Six1-Eya2 blk | HP1b binding inh | G9a block | CtBP-E1A blk | BAZ2B block | JMJD2A Tudor inh
COCCN(C(C)=O)c1nnc(-c2ccccn2)s1 | n | n | n | n | 56µM | n
CCN(CCCNC(=O)c1[nH]c(C)c(C(C)=O)c1C)c1cccc(C)c1 | n | u | u | n | 50µM | 79µM
O=C(O)Cc1sc(Nc2cccc3ccccc23)nc1-c1ccccc1 | n | n | n[12.7 µM] | x | u | u
Cc1ccccc1CSc1nnc(-c2ccccn2)n1C | n | n | n | n | 79.4µM | n
O=C(c1ccco1)N1CCN(Cc2nnnn2CC2CCCO2)CC1 (stereo not given) | n | n | u | x | n | 28µM
CCc1ccccc1NC(=O)Cn1c(=O)n(Cc2ccco2)c(=O)c2ccccc21 | x | n | u | x | n | n
O=C(NC1(O)C(=O)c2ccccc2C1=O)c1c(Cl)cccc1Cl | n | n | 56.2µM | n | n | n
Cc1ccccc1N=C1C(=O)Nc2ccccc21 | n | n | x | n | x | n
O=C(c1cccs1)N1CCC(c2nc3c(nnn3Cc3cccc(Cl)c3)c(=O)[nH]2)CC1 | -68 | n | n | n | n | n
CN(C)S(=O)(=O)c1cc(NC(=O)CN2CCN(c3ccc(O)cc3)CC2)ccc1Cl | n | n | 4µM | n | u | n
CC[C@H](C)[C@H]1CNC(=S)N1CC1CCN(CC)CC1 | n | x | x | n | x | x
CCCn1c(SCc2ccc(Cl)cc2)nc2c1c(=O)[nH]c(=O)n2C | n | n | 50µM | n | n | n
O=C(O)c1cccc2[nH]c(C(F)(F)F)nc12 | n | n | 40µM | n | 56µM | 32µM
O=c1c(N2CCN(c3cccc(C(F)(F)F)c3)CC2)csc2ccc(Cl)cc12 | x | n | n | x | n | n
Cc1ccc(Cc2nc3ccccc3nc2SCC(=O)NCc2ccc(F)cc2)cc1 | x | n | n | x | n | n
COc1ccc(C(CC(=O)Nc2cccc(C)c2C)N2Cc3ccccc3C2=O)cc1 (stereo not given) | x | n | n | x | n | n
CCN1CCN(c2cc(C)c3cc(NC(=O)c4ccc5c(c4)OCO5)ccc3n2)CC1 | n | n | n | n | n | n
CCN(CC(=O)Nc1c(F)cccc1F)C(=O)c1ccc(N2CCCC2)c([N+](=O)[O-])c1 | n | n | n | n | n | n
Cc1cc(N2C(=O)C(O)=C(C(=O)c3cc4ccccc4o3)C2c2cccc(Br)c2)no1 (stereo not given) | n | n | n[0.0925 µM] | x | u | u
Cc1ccc(C)c(Cn2c(=O)n(CCCCCC(=O)NCc3ccc4c(c3)OCO4)c(=O)c3sccc32)c1 | x | n | n | x | n | n
COc1ccc(CN(CC(=O)NC2CCCC2)C(=O)c2ccc(-c3ccccc3)[nH]2)cc1 | u | n | u | n | 28µM | u
Cc1nn2c(N)csc2nc1=O | x | x | 79µM | x | u | x
COC(=O)CSc1nc2ccc(N)cc2s1 | n | n | 18µM | n | n | n
O=C1CC(c2ccccc2)c2cc(O)ccc2O1 (stereo not given) | n | n | 3.5µM | n | n | u
N#C/C(=C/c1cccn1-c1cccc(C(=O)O)c1)c1ccc(F)cc1 | n | n | u | x | 50.1µM | n
SMILES | Six1-Eya2 blk | HP1b binding inh | G9a block | CtBP-E1A blk | BAZ2B block | JMJD2A Tudor inh
CC(=O)c1cc(-c2ccccc2)n(CCC(=O)Nc2nc3c(C)cccc3s2)c1C | x | n | n | x | n | n
CC(=O)N/N=C/c1cc(C(C)C)cc(/C=N/NC(C)=O)c1O | -74 | n | x | -84 | n | n
Cc1cc(C)cc(CC(=O)N2CCC2(C)C(=O)NS(=O)(=O)c2ccc(Br)cc2)c1 (stereo not given) | n | x | x | n | x | x
COc1ccc(Cn2c(C(=O)O)c(CNCc3ccc(C)o3)c3ccc(OC)cc32)cc1 | x | n | n | x | u | u
O=C(CSc1nnc(C2CC2)n1-c1ccccc1)Nc1ccc(N2CCOCC2)cc1 | n | n | 56.2µM | n | n | n
Nc1c(Br)cc2c(c1Br)C(O)c1ccccc1-2 (stereo not given) | n | n | x | n | x | n
CC(Sc1nc2cc([N+](=O)[O-])ccc2n1-c1ccc(F)cc1)C(=O)NCc1ccc2c(c1)OCO2 (stereo not given) | n | n | u | n | u | u
Cc1ccsc1/C=N/Nc1cccc(C(=O)O)c1 | n | n | 45µM | n | n | n
CCOc1ccccc1NC(=O)CSc1n[nH]c(N)n1 | n | n | n | n | n | n
CCc1ccc(NC(=O)CC2C(=O)N(c3cccc(OC)c3)C(=O)N2C2CCCC2)cc1 (stereo not given) | x | n | 7.94µM | x | u | n
CC(=O)c1ccc(OCC(=O)Nc2cccc(S(=O)(=O)N3CCCC3)c2)cc1 | n | n | 20µM | n | n | n
C/C(=N/Nc1ccc([N+](=O)[O-])cc1)c1c[nH]c2ccccc12 | n | u | u | x | 39.8µM | u
O=S(=O)(Nc1cccnc1)c1cccc(Cl)c1 | n | n | n | n | n | n
Cc1cnc(CNc2ccnc(-c3ccccc3CN(C)C)n2)cn1 | x | x | n[0.501 µM] | x | x | x
CC(=O)N1CCc2cc(S(=O)(=O)CCC(=O)NCc3ccc(Cl)cc3)ccc21 | n | n | n | n | n | n
Cc1cc(OCCCn2ccnc2)cc(C)c1Cl | n | n | u | n | x | u
N#Cc1ccccc1Sc1ccccc1C(=O)NCC(c1ccco1)N1CCCCC1 (stereo not given) | n | n | u | x | n | n
CCC1C(=O)N(c2nc(C)cc(C)n2)N=C1C (stereo not given) | n | n | 20µM | n | u | 11.2µM
COc1ccc(NC(=O)CN2CCN(c3nc(-c4cccc(OC)c4)cs3)CC2)cc1 | n | n | 10µM | n | u | u
CCCCNc1c([N+](=O)[O-])cc(C)cc1[N+](=O)[O-] | -67 | 16µM | 40µM | n | 32µM | 18µM
COc1ccc(OC)c(C2CC(=O)N3CN(c4cccc(Cl)c4C)CSC3=C2C#N)c1 (stereo not given) | n | u | 1.4µM | n | 32µM | 18µM
CCOC(=O)C(=NC1CCS(=O)(=O)C1)NNc1ccccc1Cl (stereo not given) | n | u | u | n | u | n[11.4 µM]
O=C(Oc1c(CN2CCOCC2)cc(Cl)c2cccnc12)c1ccc(F)cc1 | -91 | n | n | -92 | 20µM | 22µM
CC1(C)CC(=O)C=C(c2ccc(-c3cnc4ccccc4c3)cc2)C1=O | n | x | x | n | x | x
CCCCn1c(SCC(=O)c2ccc3c(c2)OCCO3)nnc1-c1ccoc1C | n | n | u | n | 89.1µM | u
